# Measured values as given in ChEMBL document CHEMBL1961873, “Compounds: GSK PKIS; Assays: Nanosyn kinase panel” (2012).
# Experiments:
# [1] = biological target: Serine/threonine-protein kinase MRCK alpha (Homo sapiens) (UniProt Q5VT25); conditions: at 0.1 µM
# [2] = biological target: Serine/threonine-protein kinase MRCK alpha (Homo sapiens) (UniProt Q5VT25); conditions: at 1 µM
# [3] = biological target: Serine/threonine-protein kinase MRCK beta (Homo sapiens) (UniProt Q9Y5S2); conditions: at 0.1 µM
# [4] = biological target: Serine/threonine-protein kinase MRCK beta (Homo sapiens) (UniProt Q9Y5S2); conditions: at 1 µM
# [5] = biological target: Ribosomal protein S6 kinase alpha-5 (Homo sapiens) (UniProt O75582); conditions: at 0.1 µM
# Ribosomal protein S6 kinase alpha-5 (Homo sapiens), sequence (O75582 whole entry, looked up): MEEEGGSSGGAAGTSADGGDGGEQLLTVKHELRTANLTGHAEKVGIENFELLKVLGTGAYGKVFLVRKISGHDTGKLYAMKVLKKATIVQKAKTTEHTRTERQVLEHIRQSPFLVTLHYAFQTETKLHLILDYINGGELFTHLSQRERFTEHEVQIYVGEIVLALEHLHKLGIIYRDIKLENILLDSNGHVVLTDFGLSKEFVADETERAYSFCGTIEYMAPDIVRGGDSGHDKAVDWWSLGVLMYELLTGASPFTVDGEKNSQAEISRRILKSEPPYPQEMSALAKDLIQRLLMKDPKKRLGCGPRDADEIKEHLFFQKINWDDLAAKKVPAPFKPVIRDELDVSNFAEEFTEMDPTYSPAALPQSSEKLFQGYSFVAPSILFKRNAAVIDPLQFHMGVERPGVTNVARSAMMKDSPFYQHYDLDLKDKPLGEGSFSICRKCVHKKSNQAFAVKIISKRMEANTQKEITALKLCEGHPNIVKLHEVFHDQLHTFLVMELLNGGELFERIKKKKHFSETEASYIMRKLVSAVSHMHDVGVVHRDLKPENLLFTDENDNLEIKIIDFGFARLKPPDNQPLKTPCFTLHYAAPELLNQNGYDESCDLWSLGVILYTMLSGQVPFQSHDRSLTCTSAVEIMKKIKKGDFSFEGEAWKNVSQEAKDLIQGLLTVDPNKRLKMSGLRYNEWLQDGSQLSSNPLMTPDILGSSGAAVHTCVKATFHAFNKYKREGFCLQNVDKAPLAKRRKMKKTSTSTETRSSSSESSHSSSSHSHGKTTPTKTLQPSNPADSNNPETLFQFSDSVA
# [6] = biological target: Ribosomal protein S6 kinase alpha-5 (Homo sapiens) (UniProt O75582); conditions: at 1 µM
# [7] = biological target: Ribosomal protein S6 kinase alpha-4 (Homo sapiens) (UniProt O75676); conditions: at 0.1 µM
# [8] = biological target: Ribosomal protein S6 kinase alpha-4 (Homo sapiens) (UniProt O75676); conditions: at 1 µM
# [9] = biological target: Ribosomal protein S6 kinase beta-1 (Homo sapiens) (UniProt P23443); conditions: at 0.1 µM
# Ribosomal protein S6 kinase beta-1 (Homo sapiens), sequence (P23443 whole entry, looked up): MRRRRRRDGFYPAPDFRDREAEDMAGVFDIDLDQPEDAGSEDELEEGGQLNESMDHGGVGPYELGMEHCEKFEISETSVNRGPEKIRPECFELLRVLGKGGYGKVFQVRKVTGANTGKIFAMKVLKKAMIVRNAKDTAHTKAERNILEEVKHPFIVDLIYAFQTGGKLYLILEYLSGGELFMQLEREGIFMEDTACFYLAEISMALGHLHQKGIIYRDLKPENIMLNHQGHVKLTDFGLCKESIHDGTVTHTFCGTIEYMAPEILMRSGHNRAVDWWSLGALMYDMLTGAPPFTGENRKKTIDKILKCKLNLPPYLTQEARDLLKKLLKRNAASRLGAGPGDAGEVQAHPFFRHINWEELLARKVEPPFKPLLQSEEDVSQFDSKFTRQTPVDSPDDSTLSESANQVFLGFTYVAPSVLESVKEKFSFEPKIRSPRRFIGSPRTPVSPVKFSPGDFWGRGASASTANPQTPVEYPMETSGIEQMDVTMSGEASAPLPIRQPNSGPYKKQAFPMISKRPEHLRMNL
# [10] = biological target: Ribosomal protein S6 kinase beta-1 (Homo sapiens) (UniProt P23443); conditions: at 1 µM
# [11] = biological target: T1, 3-phosphoinositide-dependent protein kinase 1 (Homo sapiens) (UniProt O15530); conditions: at 0.1 µM;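 note: values are mean inhibition of PDK1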
# T1 sequence (whole entry): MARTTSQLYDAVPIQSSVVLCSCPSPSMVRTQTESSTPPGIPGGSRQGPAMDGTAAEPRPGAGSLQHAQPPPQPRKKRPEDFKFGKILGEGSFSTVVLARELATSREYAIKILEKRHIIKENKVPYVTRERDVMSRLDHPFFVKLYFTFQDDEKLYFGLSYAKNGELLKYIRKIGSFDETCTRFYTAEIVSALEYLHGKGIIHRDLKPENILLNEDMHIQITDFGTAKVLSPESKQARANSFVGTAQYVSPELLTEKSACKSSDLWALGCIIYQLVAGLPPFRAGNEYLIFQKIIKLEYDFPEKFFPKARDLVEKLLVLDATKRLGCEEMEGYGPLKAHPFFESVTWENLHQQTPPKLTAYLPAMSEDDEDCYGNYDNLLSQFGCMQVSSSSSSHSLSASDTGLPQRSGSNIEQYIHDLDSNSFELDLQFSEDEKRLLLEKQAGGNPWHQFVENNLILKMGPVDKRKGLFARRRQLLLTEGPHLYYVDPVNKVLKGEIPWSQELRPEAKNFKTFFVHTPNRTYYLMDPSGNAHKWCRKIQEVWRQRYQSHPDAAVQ
# [12] = biological target: cAMP-dependent protein kinase catalytic subunit alpha (Homo sapiens) (UniProt P17612); conditions: at 0.1 µM
# [13] = biological target: cAMP-dependent protein kinase catalytic subunit alpha (Homo sapiens) (UniProt P17612); conditions: at 1 µM
# [14] = biological target: Protein kinase C alpha type (Homo sapiens) (UniProt P17252); conditions: at 0.1 µM
# [15] = biological target: Protein kinase C alpha type (Homo sapiens) (UniProt P17252); conditions: at 1 µM
# [16] = biological target: Protein kinase C beta type (Homo sapiens) (UniProt P05771); conditions: at 0.1 µM
# Protein kinase C beta type (Homo sapiens), sequence (P05771 2-671 limits assumed): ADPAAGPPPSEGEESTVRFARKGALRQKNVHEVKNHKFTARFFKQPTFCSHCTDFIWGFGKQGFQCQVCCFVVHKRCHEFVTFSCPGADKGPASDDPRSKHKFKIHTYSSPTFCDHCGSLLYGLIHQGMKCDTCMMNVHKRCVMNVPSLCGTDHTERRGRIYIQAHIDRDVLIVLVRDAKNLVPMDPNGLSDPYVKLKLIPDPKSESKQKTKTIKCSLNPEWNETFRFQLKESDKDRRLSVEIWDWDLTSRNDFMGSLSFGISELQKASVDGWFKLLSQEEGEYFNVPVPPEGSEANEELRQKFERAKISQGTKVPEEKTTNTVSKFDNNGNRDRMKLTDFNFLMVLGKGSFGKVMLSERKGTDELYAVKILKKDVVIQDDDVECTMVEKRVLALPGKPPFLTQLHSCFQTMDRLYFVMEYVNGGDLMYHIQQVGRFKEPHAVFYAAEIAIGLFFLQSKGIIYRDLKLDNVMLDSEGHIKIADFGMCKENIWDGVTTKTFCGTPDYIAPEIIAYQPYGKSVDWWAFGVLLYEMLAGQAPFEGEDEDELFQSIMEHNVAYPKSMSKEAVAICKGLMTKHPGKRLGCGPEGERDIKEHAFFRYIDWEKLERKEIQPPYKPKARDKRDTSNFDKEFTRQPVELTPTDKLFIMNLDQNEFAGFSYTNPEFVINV
# [17] = biological target: Protein kinase C beta type (Homo sapiens) (UniProt P05771); conditions: at 1 µM
# [18] = biological target: Protein kinase C eta type (Homo sapiens) (UniProt P24723); conditions: at 0.1 µM
# [19] = biological target: Protein kinase C eta type (Homo sapiens) (UniProt P24723); conditions: at 1 µM
# [20] = biological target: Protein kinase C gamma type (Homo sapiens) (UniProt P05129); conditions: at 0.1 µM;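 note: values are mean percent inhibition of PKC gamma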
# Serine/threonine-protein kinase MRCK alpha (Homo sapiens), sequence (Q5VT25 whole entry): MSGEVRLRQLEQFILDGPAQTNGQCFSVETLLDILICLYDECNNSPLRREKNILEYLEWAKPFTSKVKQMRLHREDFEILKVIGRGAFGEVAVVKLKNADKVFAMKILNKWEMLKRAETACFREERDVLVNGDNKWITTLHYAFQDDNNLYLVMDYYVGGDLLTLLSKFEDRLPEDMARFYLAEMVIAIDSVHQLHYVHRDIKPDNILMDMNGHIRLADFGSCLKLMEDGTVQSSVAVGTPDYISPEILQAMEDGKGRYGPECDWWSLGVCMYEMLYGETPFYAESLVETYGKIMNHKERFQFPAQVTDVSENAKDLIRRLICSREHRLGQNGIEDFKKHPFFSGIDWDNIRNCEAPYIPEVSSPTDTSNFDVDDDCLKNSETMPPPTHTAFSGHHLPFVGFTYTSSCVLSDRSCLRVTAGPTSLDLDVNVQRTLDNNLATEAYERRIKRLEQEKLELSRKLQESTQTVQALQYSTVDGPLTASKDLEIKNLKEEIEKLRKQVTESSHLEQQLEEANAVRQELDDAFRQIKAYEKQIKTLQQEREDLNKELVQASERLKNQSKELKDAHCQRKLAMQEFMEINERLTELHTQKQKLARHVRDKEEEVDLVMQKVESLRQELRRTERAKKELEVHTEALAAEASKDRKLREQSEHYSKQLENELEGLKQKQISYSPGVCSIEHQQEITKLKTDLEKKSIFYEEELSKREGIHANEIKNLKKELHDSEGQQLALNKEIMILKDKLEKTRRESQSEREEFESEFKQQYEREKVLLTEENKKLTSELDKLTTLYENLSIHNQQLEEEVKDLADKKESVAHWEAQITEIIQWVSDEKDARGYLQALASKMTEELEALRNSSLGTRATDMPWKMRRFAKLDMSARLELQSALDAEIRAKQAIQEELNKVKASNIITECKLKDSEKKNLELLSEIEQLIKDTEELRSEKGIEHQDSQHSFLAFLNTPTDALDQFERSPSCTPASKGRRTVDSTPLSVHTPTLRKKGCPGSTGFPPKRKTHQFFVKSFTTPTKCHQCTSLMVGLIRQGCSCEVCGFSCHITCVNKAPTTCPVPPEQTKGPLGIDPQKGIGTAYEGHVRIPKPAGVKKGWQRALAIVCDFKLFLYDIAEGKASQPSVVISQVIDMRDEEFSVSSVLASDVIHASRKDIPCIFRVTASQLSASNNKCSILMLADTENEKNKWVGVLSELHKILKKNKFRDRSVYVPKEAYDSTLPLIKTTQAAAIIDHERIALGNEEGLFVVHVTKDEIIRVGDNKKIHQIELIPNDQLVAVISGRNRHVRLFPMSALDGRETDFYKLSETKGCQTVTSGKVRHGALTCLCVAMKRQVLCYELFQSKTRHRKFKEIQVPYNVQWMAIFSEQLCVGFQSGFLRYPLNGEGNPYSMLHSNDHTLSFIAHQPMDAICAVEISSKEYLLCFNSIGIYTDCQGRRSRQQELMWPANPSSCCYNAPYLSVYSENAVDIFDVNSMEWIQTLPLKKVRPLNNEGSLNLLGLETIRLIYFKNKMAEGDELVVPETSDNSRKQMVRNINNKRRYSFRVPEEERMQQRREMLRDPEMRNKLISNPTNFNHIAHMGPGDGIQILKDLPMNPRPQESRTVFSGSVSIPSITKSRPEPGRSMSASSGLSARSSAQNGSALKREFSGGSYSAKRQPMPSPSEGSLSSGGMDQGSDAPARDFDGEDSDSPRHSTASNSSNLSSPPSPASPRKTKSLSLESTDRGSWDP
SMILES,inhibition [1] [%],inhibition [2] [%],inhibition [3] [%],inhibition [4] [%],inhibition [5] [%],inhibition [6] [%],inhibition [7] [%],inhibition [8] [%],inhibition [9] [%],inhibition [10] [%],inhibition [11] [%],inhibition [12] [%],inhibition [13] [%],inhibition [14] [%],inhibition [15] [%],inhibition [16] [%],inhibition [17] [%],inhibition [18] [%],inhibition [19] [%],inhibition [20] [%]
COC(=O)Nc1nc2ccc(S(=O)(=O)c3ccc(NC(=O)Nc4cc(C(F)(F)F)ccc4F)cc3)cc2[nH]1,0.58,-0.35,1.96,1.32,2.41,1.23,0.77,4.31,2.42,0.71,1.73,1.93,1.3,0.42,-0.51,0.31,0.32,0.95,2.18,0.47
NS(=O)(=O)c1ccc(Nc2ncc(-c3ccccc3)o2)cc1,-0.91,-1.21,0.24,1.14,3.01,4.81,3,5.37,2.3,3.51,4.51,1.3,3.27,0,1.96,-0.16,1.54,3.2,1.9,1.28
CS(=O)(=O)CCNCc1ccc(-c2ccc3ncnc(Nc4ccc(OCc5ccccc5)c(C(F)(F)F)c4)c3c2)o1,-6.32,-1.92,-0.98,-1.25,8.24,6.53,1.86,0.65,1.21,1.16,-0.19,1.37,1.5,0.59,0.28,0.21,1.23,4.55,5.11,2.66
CCOc1ccc2c(-c3ccnc(Nc4cccc(C(F)(F)F)c4)n3)cnn2n1,-4.67,-1.89,-0.48,-1.84,0.66,-1.09,1.4,-0.01,0.31,-0.17,-2.03,1.32,1.22,0.95,0.74,0.58,0.67,0.98,-0.29,4.45
Nc1ncc(-c2cccc(S(N)(=O)=O)c2)c2scc(-c3ccc(F)c(Cl)c3)c12,-3.16,7.9,0.86,0.71,2.3,0.77,3.08,2.86,1.63,0.72,1.01,3.02,3.59,-0.67,2.74,-0.08,0.9,4.76,6.59,-0.92
CCn1c(-c2nonc2N)nc2cnc(Oc3cccc(NC(=O)c4ccc(N(C)C)cc4)c3)cc21,7.29,53.4,17,62.9,60.2,80.5,61.2,79,71.7,90.4,1.22,19.6,70.5,0.56,7.8,16.7,53.6,43.6,88,3.96
CC(=O)NCc1cccc(C#Cc2cncnc2Nc2ccc(OCc3cccc(F)c3)c(Cl)c2)c1,0.23,-0.33,0.09,1.09,-4.98,-3.7,0.45,4,0.26,0.74,0.04,0.53,0.58,0.2,1.17,-0.24,3.27,1.39,3.4,-0.73
